In PubChem BioAssay:
Values without a mark were called inactive. Some of the results follow. The source made the active and inactive calls.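 The calls were made as follows, unless noted: active = inhibition above the hit cutoff set in the earlier primary screen (cut at about 27% in these data); inactive = the rest.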

How the values were obtained:
[1] = target: Protein phosphatase methylesterase 1 (Homo sapiens) (UniProt Q9Y570); test: human PME-1 methylesterase inhibition confirmation – biochemical, fluorescence polarization, FP-Rh probe, triplicate (AID 2171); conditions: recombinant PME-1, FP-Rh probe fluorescence polarization; at 5.9 µM; stronger effect = higher value;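 also: 0% = enzyme with DMSO and 100% = wells lacking PME-1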
Sequence of Protein phosphatase methylesterase 1 (Homo sapiens) (Q9Y570 whole entry, looked up, the tested form may be a part): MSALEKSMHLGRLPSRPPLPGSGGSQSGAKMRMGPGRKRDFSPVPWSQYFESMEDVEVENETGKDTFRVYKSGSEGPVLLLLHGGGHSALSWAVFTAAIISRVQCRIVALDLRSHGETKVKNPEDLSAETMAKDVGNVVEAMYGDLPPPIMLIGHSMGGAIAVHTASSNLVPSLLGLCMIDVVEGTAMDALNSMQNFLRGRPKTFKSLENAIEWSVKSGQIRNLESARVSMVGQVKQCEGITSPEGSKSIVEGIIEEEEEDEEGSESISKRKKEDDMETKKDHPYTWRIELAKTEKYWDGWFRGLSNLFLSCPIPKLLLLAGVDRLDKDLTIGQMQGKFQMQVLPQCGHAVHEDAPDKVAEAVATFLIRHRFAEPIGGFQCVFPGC

[2] = target: Nuclear receptor coactivator 3 (Homo sapiens) (UniProt Q9Y6Q9); test: NCOA3 GAL4-fusion reporter inhibition – cell-based, luminescence, quadruplicate, confirmation (AID 588792;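 active = mean inhibition over 43.08%, the solvent-only control mean plus 3 SD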;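 also: 0% = DMSO treated cells and 100% = gossypol at 36 µM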); conditions: HEK293 GAL4-SRC3 luciferase reporter, at 3.6 µM, stronger effect = higher value
Sequence of Nuclear receptor coactivator 3 (Homo sapiens) (Q9Y6Q9 whole entry, looked up, the tested form may be a part): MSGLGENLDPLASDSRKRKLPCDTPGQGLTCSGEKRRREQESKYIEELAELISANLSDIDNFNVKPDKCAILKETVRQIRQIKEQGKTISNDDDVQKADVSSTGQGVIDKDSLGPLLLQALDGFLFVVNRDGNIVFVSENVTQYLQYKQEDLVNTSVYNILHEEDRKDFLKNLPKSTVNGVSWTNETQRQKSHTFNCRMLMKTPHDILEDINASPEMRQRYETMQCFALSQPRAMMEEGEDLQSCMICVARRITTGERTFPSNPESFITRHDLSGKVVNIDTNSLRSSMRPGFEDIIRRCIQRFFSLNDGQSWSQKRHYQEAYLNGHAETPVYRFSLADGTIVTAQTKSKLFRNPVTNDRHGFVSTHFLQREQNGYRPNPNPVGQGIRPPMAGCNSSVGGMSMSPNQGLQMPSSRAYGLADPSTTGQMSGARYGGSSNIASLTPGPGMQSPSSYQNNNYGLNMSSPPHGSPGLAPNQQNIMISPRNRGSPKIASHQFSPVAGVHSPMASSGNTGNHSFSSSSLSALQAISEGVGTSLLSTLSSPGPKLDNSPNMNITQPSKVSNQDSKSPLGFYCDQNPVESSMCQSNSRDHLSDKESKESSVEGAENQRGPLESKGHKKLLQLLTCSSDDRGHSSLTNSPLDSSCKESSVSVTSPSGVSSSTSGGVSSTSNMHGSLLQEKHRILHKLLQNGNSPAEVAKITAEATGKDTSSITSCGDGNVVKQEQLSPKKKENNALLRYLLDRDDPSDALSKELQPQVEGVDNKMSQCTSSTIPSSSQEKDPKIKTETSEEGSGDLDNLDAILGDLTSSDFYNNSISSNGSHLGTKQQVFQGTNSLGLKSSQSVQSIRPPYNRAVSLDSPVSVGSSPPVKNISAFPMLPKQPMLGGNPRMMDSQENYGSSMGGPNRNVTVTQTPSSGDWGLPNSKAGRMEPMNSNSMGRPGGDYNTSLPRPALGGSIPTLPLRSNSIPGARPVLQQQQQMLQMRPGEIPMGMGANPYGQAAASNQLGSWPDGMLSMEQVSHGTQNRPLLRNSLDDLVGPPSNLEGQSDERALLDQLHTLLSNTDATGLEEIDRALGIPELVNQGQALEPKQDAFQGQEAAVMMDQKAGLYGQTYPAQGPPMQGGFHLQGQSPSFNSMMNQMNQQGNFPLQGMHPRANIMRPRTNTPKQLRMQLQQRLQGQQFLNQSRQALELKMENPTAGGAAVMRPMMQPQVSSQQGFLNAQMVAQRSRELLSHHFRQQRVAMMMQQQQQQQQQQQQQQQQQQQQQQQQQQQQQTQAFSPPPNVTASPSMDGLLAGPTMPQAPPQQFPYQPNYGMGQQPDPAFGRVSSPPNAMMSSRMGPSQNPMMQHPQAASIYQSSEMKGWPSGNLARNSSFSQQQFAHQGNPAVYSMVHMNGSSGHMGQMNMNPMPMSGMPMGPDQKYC

[3] = test system: transactivating tegument protein VP16 (Human herpesvirus 1), Gal4-VP16 luciferase reporter; test: repression of VP16-driven luciferase reporter – cell-based, luminescence, high throughput, counter-screen for SRC3 inhibitor project (AID 588794; in the data active = inhibition above about 30%); conditions: mammalian cells, at 3.6 µM, stronger effect = higher value
[4] = target: Nuclear receptor coactivator 1 (Homo sapiens) (UniProt Q15788); test: NCOA1 GAL4-fusion reporter inhibition – cell-based, luminescence, quadruplicate, confirmation (AID 588820;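 active = mean inhibition above 46.68%, the untreated control wells mean plus 3 SD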;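 also: 0% = DMSO wells and 100% = gossypol 36 µM treated wells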); conditions: HEK293 GAL4-SRC1 luciferase reporter, at 3.6 µM, stronger effect = higher value
Sequence of Nuclear receptor coactivator 1 (Homo sapiens) (Q15788 whole entry, looked up, the tested form may be a part): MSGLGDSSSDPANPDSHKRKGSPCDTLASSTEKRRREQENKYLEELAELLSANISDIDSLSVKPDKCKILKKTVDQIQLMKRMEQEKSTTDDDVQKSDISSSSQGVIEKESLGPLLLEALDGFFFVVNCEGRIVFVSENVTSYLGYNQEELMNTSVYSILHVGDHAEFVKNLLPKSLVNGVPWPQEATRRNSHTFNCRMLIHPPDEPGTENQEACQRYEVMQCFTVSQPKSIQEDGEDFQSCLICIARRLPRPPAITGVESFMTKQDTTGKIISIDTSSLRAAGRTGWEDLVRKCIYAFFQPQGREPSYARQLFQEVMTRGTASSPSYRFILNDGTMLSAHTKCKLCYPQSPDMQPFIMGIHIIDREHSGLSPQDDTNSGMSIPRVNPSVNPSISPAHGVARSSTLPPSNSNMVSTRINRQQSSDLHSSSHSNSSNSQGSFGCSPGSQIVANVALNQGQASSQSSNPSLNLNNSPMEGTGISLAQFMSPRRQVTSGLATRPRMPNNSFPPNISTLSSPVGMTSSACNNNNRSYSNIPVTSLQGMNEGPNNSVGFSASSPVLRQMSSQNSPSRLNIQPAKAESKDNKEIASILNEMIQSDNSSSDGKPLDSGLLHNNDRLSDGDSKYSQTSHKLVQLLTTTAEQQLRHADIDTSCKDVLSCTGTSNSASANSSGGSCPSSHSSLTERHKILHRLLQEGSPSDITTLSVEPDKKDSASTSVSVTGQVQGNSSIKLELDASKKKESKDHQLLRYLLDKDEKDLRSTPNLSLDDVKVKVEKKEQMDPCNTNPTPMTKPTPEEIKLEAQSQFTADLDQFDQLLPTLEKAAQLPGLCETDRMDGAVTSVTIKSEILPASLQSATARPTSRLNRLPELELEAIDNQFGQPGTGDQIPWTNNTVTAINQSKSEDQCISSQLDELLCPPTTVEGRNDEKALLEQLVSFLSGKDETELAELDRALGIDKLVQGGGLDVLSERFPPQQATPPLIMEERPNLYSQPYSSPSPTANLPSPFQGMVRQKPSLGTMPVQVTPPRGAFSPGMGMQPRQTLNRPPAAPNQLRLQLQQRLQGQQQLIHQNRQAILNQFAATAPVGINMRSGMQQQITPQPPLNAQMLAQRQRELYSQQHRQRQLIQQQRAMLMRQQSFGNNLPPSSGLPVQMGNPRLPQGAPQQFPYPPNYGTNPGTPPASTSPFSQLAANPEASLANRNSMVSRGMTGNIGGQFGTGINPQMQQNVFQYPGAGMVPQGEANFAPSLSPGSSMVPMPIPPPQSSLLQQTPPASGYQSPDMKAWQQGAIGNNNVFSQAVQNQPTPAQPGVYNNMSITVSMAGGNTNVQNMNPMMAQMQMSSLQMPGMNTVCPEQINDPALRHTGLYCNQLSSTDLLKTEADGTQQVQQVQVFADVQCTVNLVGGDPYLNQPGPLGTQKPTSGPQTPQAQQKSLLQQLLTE

[5] = repression of VP16-driven luciferase reporter – cell-based, luminescence, high throughput, counter-screen for SRC1 inhibitor project (AID 588824; in the data active = inhibition above about 25%); conditions: cell-based VP16 transactivation luciferase luminescence; at 3.6 µM; stronger effect = higher value
[6] = StAR promoter reporter inhibitors, counter-screen for LRH-1 inverse agonist project, cell-based, luminescence, high throughput (AID 651611; in the data active = inhibition above about 28%); conditions: StAR promoter luciferase reporter counterscreen, at 3.6 µM, stronger effect = higher value
[7] = target: Nuclear receptor subfamily 5 group A member 2 (Homo sapiens) (UniProt O00482); test: NR5A2 activity suppression in reporter cells – cell-based, luminescence, confirmation (AID 651613; in the data active = inhibition above about 42%;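 also: HEK293T cells co-transfected with LRH-1 and StAR promoter luciferase reporter; 0% = vehicle wells and 100% = parental cells lacking receptor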); conditions: cell-based LRH-1 luciferase reporter, inverse agonism; at 3.6 µM; stronger effect = higher value
Sequence of Nuclear receptor subfamily 5 group A member 2 (Homo sapiens) (O00482 whole entry, looked up): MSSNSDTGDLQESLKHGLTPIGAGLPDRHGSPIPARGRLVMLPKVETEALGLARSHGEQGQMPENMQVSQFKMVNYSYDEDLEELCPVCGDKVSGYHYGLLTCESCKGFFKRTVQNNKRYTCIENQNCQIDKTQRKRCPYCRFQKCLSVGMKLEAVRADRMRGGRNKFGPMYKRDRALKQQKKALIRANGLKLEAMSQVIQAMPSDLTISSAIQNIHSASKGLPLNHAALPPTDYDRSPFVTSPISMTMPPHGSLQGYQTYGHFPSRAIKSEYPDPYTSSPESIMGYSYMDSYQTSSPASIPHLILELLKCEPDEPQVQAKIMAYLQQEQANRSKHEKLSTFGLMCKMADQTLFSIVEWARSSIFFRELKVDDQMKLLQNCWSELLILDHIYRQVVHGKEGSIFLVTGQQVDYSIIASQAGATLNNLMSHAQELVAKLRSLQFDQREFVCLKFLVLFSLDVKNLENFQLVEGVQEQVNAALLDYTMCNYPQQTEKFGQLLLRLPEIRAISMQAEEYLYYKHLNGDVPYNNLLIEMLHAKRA

[8] = target: Steroidogenic factor 1 (Homo sapiens) (UniProt Q13285); test: inverse agonism at SF1 nuclear receptor – cell-based, luminescence, high throughput, counter-screen for LRH-1 inverse agonist project (AID 651614; in the data active = inhibition above about 44%;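 also: cells cotransfected with StAR promoter reporter and SF1 expression vector; 0% = vehicle on cells with receptor and 100% = vehicle on cells lacking receptor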); conditions: cell-based SF1 luciferase reporter, at 3.6 µM, stronger effect = higher value
Sequence of Steroidogenic factor 1 (Homo sapiens) (Q13285 whole entry, looked up, the tested form may be a part): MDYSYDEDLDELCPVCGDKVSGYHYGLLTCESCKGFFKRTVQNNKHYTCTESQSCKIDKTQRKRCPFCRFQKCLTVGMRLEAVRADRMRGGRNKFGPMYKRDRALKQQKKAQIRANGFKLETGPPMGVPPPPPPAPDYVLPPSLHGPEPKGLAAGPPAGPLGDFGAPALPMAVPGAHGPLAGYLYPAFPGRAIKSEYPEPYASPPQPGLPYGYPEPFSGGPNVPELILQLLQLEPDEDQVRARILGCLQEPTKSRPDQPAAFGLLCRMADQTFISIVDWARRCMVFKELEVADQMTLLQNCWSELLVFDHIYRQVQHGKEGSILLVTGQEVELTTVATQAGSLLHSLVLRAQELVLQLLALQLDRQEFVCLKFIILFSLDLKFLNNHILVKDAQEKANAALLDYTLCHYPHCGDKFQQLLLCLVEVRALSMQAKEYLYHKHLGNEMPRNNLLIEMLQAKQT

[9] = compounds suppressing VP16-driven luciferase signal – cell-based, luminescence, high throughput, counter-screen for LRH-1 inverse agonist project (AID 651615; in the data active = inhibition above about 33%); conditions: Gal4-VP16 luciferase reporter cells, at 3.6 µM, stronger effect = higher value
[10] = test system: transactivating tegument protein VP16 (Human herpesvirus 1); test: compounds suppressing VP16-driven luciferase signal – cell-based, luminescence, single concentration, counter-screen for SRC2 inhibitor project (AID 652007; in the data active = inhibition above about 36%); conditions: cell-based VP16 transactivation luciferase reporter, at 8.9 µM, stronger effect = higher value
[11] = target: Nuclear receptor coactivator 2 (Homo sapiens) (UniProt Q15596); test: inhibition of GAL4-SRC2 driven luciferase expression – cell-based, luminescence, HEK293, triplicate, confirmation (AID 652008;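 active = mean inhibition above 46.5%, the solvent-only control mean plus 3 SD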;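 also: 0% = DMSO-treated cells and 100% = Gossypol at 36 µM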); conditions: HEK293 GAL4-SRC2 luciferase reporter, at 8.9 µM, stronger effect = higher value
[12] = target: Serine protease HTRA1 (Homo sapiens) (UniProt Q92743); test: confirming inhibition of human HTRA1 – biochemical, fluorescence polarization, confirmation (AID 540248;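 active = mean inhibition over three repeats above a set limit taken from the earlier primary screen, cut at about 37% in these data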;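 also: 0% = HTRA1 with DMSO and 100% = wells lacking HTRA1; inhibitors block probe binding so polarization drops and inhibition rises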); conditions: recombinant HTRA1, FP-rhodamine activity-based probe, at 5.96 µM, stronger effect = higher value

For Nc1ccc2c(c1)C(=O)C(=O)c1ccccc1-2, the inhibition [1] was 36.4% (active), the inhibition [2] was 96.7% (active) and the inhibition [3] was 95.3% (active). The inhibition [4] was 87% (active), the inhibition [5] was 93% (active) and the inhibition [6] was 98.5% (active). The inhibition [7] was 110% (active), the inhibition [8] was 98.9% (active) and the inhibition [9] was 99.1% (active). For the same molecule, the inhibition [10] was 97% (active) and the inhibition [11] was 98.8% (active).
In the case of CCC(=O)Nc1nc(C)c(-c2csc(Nc3cccc(O)c3)n2)s1, the inhibition [1] is reported as 20%, the inhibition [2] is reported as 16.5% and the inhibition [3] is reported as 47.6% (active).
With N#Cc1cc2ccccc2nc1SCC(=O)Nc1ccccc1N1CCOCC1 the inhibition [1] was 20.3%.
Nc1ccc(C(=O)N/N=C\c2cc(N=Nc3cccc4ccccc34)ccc2O)cc1 gave an inhibition [1] of 15.1%, an inhibition [2] of 15.1% and an inhibition [3] of 17.7%. The inhibition [4] was 14.5% and the inhibition [5] was 31.8% (active).
With N#C/C(=N\Nc1cccc([N+](=O)[O-])c1)C(=O)c1ccc(Br)cc1 the inhibition [1] was 29.5% (active), the inhibition [2] was 4.19% and the inhibition [3] was 26.8%.
COc1ccc(NS(=O)(=O)c2ccc3oc(Nc4ccc5c(c4)OCCO5)nc3c2)cc1 showed an inhibition [1] of 12.1%.
For COc1ccc(-c2csc(NC(=O)c3ccccc3NS(=O)(=O)c3ccc(F)c(F)c3)n2)cc1, the inhibition [1] was -5.29%, the inhibition [2] was 69.3% (active) and the inhibition [3] was 71.4% (active). The inhibition [4] was 55% (active) and the inhibition [5] was 81.9% (active).
In the case of Cc1ccc(Nc2nc(-c3ccc(O)cc3O)cs2)nc1, the inhibition [1] is reported as 34% (active) and the inhibition [12] is reported as 50.7% (active).
With O=C1C(Nc2ccccc2)=C/C(=N/S(=O)(=O)c2cccs2)c2ccccc21 the inhibition [1] was 35.5% (active), the inhibition [2] was 79.7% (active) and the inhibition [3] was 59.4% (active). The inhibition [4] was 44.6% and the inhibition [5] was 75.7% (active).
For COc1cccc(N2CCN(c3ncnc4c3[nH]c3ccc(F)cc34)CC2C)c1 (configuration not stated), the inhibition [1] was 26.7% (active), the inhibition [2] was 95.2% (active) and the inhibition [3] was 93.4% (active). The inhibition [4] was 86.7% (active), the inhibition [5] was 91.8% (active) and the inhibition [6] was 93.4% (active). For the same molecule, the inhibition [7] was 108% (active), the inhibition [8] was 97.8% (active) and the inhibition [9] was 97.2% (active). For the same molecule, the inhibition [10] was 95.4% (active) and the inhibition [11] was 99.5% (active).
For Brc1ccc(N/N=C(/N=Nc2nn[nH]n2)c2ccccc2)cc1, the inhibition [1] was 57.1% (active), the inhibition [2] was 83.2% (active) and the inhibition [3] was 80.2% (active).
In the case of O=C(O)c1ccccc1-c1ccccc1C(=O)Nc1ccc(-c2nc3cc(Cl)ccc3o2)cc1, the inhibition [1] is reported as 22.2%.
In the case of COc1ccc(O)c(/C=N/NC(=S)Nc2cccc(S(=O)(=O)N(C)C)c2)c1, the inhibition [1] is reported as 25.4%, the inhibition [2] is reported as 24.6% and the inhibition [3] is reported as 26.2%.
In the case of COc1cccc2c1C(=O)c1c(O)c3c(c(O)c1C2=O)C[C@@](O)(C(=O)CO)C[C@@H]3O[C@H]1C[C@H](N)[C@H](O)[C@H](C)O1, the inhibition [1] is reported as 36.3% (active), the inhibition [2] is reported as 49.7% (active) and the inhibition [3] is reported as 87.7% (active).
With O=c1c2ccccc2nc(N/N=C/c2c(O)ccc3ccccc23)n1O the inhibition [1] was 43.9% (active), the inhibition [2] was 55.4% (active) and the inhibition [3] was 78.8% (active). For the same molecule, the inhibition [4] was 20.9%, the inhibition [5] was 76.4% (active) and the inhibition [6] was 81.4% (active). For the same molecule, the inhibition [7] was 101% (active), the inhibition [8] was 90.2% (active) and the inhibition [9] was 78.3% (active).
In the case of CCCCN(CCCC)CCNC(=O)c1cn(CC)c2ccc(S(=O)(=O)N3CCc4ccccc4C3)cc2c1=O, the inhibition [1] is reported as 48.8% (active).
For CCCN(CC(=O)Nc1ccccc1C)C(=O)COC(=O)CSc1ccc([N+](=O)[O-])cc1, the inhibition [1] was 17.4%.
In the case of COC(=O)c1cc(C)nc2c1C(=O)C(=O)C=C2N1CCOCC1, the inhibition [1] is reported as 40% (active), the inhibition [2] is reported as 69.5% (active) and the inhibition [3] is reported as 54.7% (active). The inhibition [4] was -43.5%, the inhibition [5] was 52.3% (active) and the inhibition [10] was 54.2% (active). The inhibition [11] was 99.2% (active).
In the case of COc1ccc(/C=N/NC(=S)Nc2ccccc2[N+](=O)[O-])cc1O, the inhibition [1] is reported as 43.4% (active), the inhibition [2] is reported as -21.4% and the inhibition [3] is reported as -47%. It also gave an inhibition [4] of -91.8% and an inhibition [5] of -70%.
Molecule Cc1cc([N+](=O)[O-])ccc1-c1ccc(C2Nc3ccccc3C(=O)N2O)o1 (configuration not stated) has an inhibition [1] of 25%, an inhibition [2] of 23.6% and an inhibition [3] of 1.31%.
For COc1cccc(/C=N/Nc2ccc([N+](=O)[O-])cn2)c1O, the inhibition [1] was 1.07%, the inhibition [2] was 48% (active) and the inhibition [3] was 10.2%.
With CCn1nc([N+](=O)[O-])c(C(C#N)c2nc3cc(C(F)(F)F)ccc3s2)c(Cl)c1=O (configuration not stated) the inhibition [1] was 67.1% (active), the inhibition [2] was 10.4% and the inhibition [3] was 12.3%.
With Oc1c(Br)cc(Br)c(/C=N/n2c(-c3ccccc3)n[nH]c2=S)c1Br the inhibition [1] was 45.5% (active).
In the case of Cc1ccc(NCC(O)C(O)C(O)CO)c(N=Nc2ccccc2)c1C (configuration not stated), the inhibition [1] is reported as 50.7% (active).
Work on O=C(OCCN(C1=NS(=O)(=O)c2ccccc21)c1ccc(Cl)cc1)c1ccco1 yielded an inhibition [1] of 20.6%.
With CCCCn1c(NS(=O)(=O)c2ccccc2)c(S(=O)(=O)c2ccc(C)cc2)c2nc3ccccc3nc21 the inhibition [1] was 11.6%, the inhibition [6] was 15.2% and the inhibition [7] was 19.7%. The inhibition [8] was 24.9% and the inhibition [9] was -6.99%.
